BoNT-A LC inh2: BoNT/A light chain protease inhibitors, primary screen, biochemical, flow cytometry, MLPCN library; multiplex microsphere protease substrate cleavage; inhibition, % at 10 µM; 0.17% of 360,000 active; note: plate controls were buffer without enzyme for full effect and enzyme alone for no effect
BoNT F protease: BoNT/F light chain protease inhibitors, primary screen, biochemical, flow cytometry, MLPCN library | Multiplex microsphere protease cleavage assay | 0.22% of 360,000 active | inhibition, % at 10 µM; in the data active = inhibition above about 35%, passing the limit was not always enough; inconclusive = no clear call, values can overlap the other calls; note: plate controls were buffer without enzyme for full effect and enzyme alone for no effect
Autofluor counter: counter-screen for toxin protease inhibitors: compound fluorescence; compound autofluorescence counterscreen, microsphere flow cytometry; active compounds read high; fluorescence intensity (no concentration beside the values); 3.1% of 360,000 active; AID 624483; in the data active = fluorescence intensity above about 16000; inconclusive = no clear call, values can overlap the other calls
Anthrax LF inh2: Bacillus anthracis LF protease inhibitors, primary screen, biochemical, multiplex microsphere, MLPCN library. Lethal factor (Bacillus anthracis), P15917. multiplex microsphere protease cleavage assay. inhibition, % at 10 µM. 0.12% of 360,000 active; note: plate controls were buffer without enzyme for full effect and enzyme alone for no effect
3CLpro inhibitor: SARS-CoV 3CLpro protease inhibitors, primary screen, biochemical, quenched FRET | inhibition, % at 6 µM | 0.14% of 290,000 active | Replicase polyprotein 1ab (Severe acute respiratory syndrome coronavirus), P0C6X7 | recombinant SARS-CoV 3CLpro, quenched FRET peptide cleavage | AID 1706, 2009; in the data active = inhibition above about 12%
An asterisk follows results filed as active; ? = inconclusive; / = not tested or not shown. A selection: hits, their analogues and other compounds. The true share with any hit is near 3.5%. Cut-off read from the data, not from the text of the source, unless noted: active = inhibition above about 30%; inconclusive = no clear call, values can overlap the other calls; inactive = below that.

SMILES | BoNT-A LC inh2 | BoNT F protease | Autofluor counter | Anthrax LF inh2 | 3CLpro inhibitor
O=C(O)Cn1ccc2ccccc21 | 0 | -5 | 3352 | 2 | -2
COc1cccc(C(=O)N/N=c2\oc3c(OC)cccc3cc2C(=O)NCc2ccccc2)c1 | -1 | -19 | 2519 | 1 | 2
Nc1nnnn1/N=C/c1ccc(O)cc1 | 0 | 0 | 9263 | 2 | 3
CCOc1ccc(S(=O)(=O)Nc2ccccc2SC)cc1 | -2 | -4 | 24042* | -4 | -1
CCOCc1nnc(NC(=O)C2CCN(C(=O)c3ccco3)CC2)s1 | -2 | -8 | 3900 | 2 | 0
CC(C)NC(=S)N/N=C/c1sc(N2CCCCC2)nc1-c1cccs1 | 33* | -13 | 4007 | 8 | 2
COCCCNC(=O)CC1C[C@H](C(=O)N2CCOCC2)[C@@]2(C)c3[nH]c4ccccc4c3CCN2C1=O (some centres undefined) | 0 | 4 | 3974 | -1 | /
CC(C)(C)NCC(O)COc1cccc2c1C[C@H](O)[C@H](O)C2 (some centres undefined) | -1 | 0 | 4140 | -8 | -2
Nc1nc(Cl)cc(N2CCOCC2)n1 | 0 | -3 | 2138 | 3 | 1
O=c1[nH]cnc2sc3c(c12)CCCC3 | -3 | -7 | 23869* | -2 | 1
NC(=O)c1c(NC(=O)COC(=O)CSc2nnc(-c3ccc(Cl)cc3)o2)sc2c1CCC2 | 1 | 16 | 4274 | 5 | -3
O=C(O)CCC(=O)NNC(=O)CCC1CCCCC1 | -1 | 1 | 2042 | 2 | -1
COc1ccc(NC(=O)N2CCN(S(=O)(=O)c3ccc(F)cc3)CC2)c(OC)c1 | -2 | 2 | 4735 | 1 | 2
CCc1ccccc1NC(=O)CC1S/C(=N\c2nccs2)N(CC)C1=O (centres undefined) | -2 | 0 | 17187* | -1 | 3
O=C(O)CSCC(=O)Nc1ccccc1 | -2 | -2 | 16554* | -1 | -3
COc1ccc(C2=NOC(COc3ccc4c(C)cc(=O)oc4c3)C2)c(OC)c1 (centres undefined) | -8 | -24 | 3880 | ? | 0
Cc1c(C(=O)NCc2ccc(C(C)C)cc2)sc(=O)n1Cc1cccc(F)c1 | 0 | 0 | 2995 | -4 | /
N#C/C(=C\c1ccco1)Sc1nc2ccccc2s1 | 0 | -1 | 23761* | -2 | -3
N#Cc1c(N)nc(SCC(=O)NC2CCCCC2)c(C#N)c1-c1ccc(Cl)cc1 | 2 | 3 | 16126* | 3 | -4
C=C(C)Cn1c(SCC#N)nc2ccccc2c1=O | 0 | -11 | 2379 | 0 | -1
CS(=O)(=O)N1CCC(C(=O)Nc2cccc(F)c2)CC1 | 4 | 39* | 3978 | -14 | -3
O=C1CC(SCc2nc3ccccc3[nH]2)C(=O)N1c1ccc(F)c(Cl)c1 (centres undefined) | 0 | -3 | 22834* | -4 | -2
CCC(C)n1nnc2c(=O)oc3ccccc3c21 (centres undefined) | 0 | -1 | 23717* | 0 | 5
COC(=O)CNC(=O)c1c(-c2c(Cl)cccc2Cl)noc1C | 2 | -1 | 23118* | 0 | 0
CCCOc1ccc(C(=O)C(CN2CCOCC2)c2ccccc2)cc1 (centres undefined) | 0 | -6 | 3174 | 2 | 2
SMILES | BoNT-A LC inh2 | BoNT F protease | Autofluor counter | Anthrax LF inh2 | 3CLpro inhibitor
CCOC(=O)C(=O)Nc1ccccc1C(=O)Nc1ccc(OC)cc1 | 8 | 12 | 19641* | -18 | 4
CSCCC(NS(=O)(=O)c1ccccc1F)C(=O)OCc1ccccc1Cl (centres undefined) | -1 | -2 | 2425 | 3 | 1
COc1cc(NC(=O)N[C@@H](CCSC)C(=O)O)cc(OC)c1 | -1 | -3 | 4524 | -5 | -4
COc1ccc(NC2CCCN(C(=O)COc3ccc(C)cc3)C2)cc1 (centres undefined) | -1 | -8 | 6130 | -3 | -5
CCOCCCN1C(=O)CN(C2CCCCCC2)C(=O)C1c1ccc(OC)cc1 (centres undefined) | 1 | 1 | 19637* | -2 | -4
Cc1ccc(-c2c3c([nH]c(=S)c2C#N)CCCC3)o1 | ? | -9 | 24820* | 0 | -3
O=C1CCCN1CN(C(=O)c1ccc2c(c1)OCO2)c1ccc(F)cc1 | ? | -7 | 21432* | -3 | 2
COc1ccc(Nc2oc(COc3ccccc3OC)nc2C#N)cc1 | 0 | 6 | 2557 | 0 | -8
Fc1cccc(C[n+]2csc3ccccc32)c1 | -3 | -9 | 17119* | -3 | 4
Cc1ccc(S(=O)(=O)Cn2cnnn2)cc1 | -3 | -2 | 24828* | 0 | 5
CC(C)(C)c1ccc(S(=O)(=O)CCc2ccccn2)cc1 | 0 | 1 | 2930 | -3 | 3
COc1ccc(OC)c(C(=O)C(=O)c2cc(OC)ccc2OC)c1 | 0 | -12 | 3825 | -4 | /
COc1ccc(-c2n[nH]c(=S)n2Cc2ccco2)cc1 | -3 | -5 | 21139* | -2 | -1
COc1ccc2c(c1)C(=O)N(c1ccc(C)cc1)C(=O)C2 | 0 | -4 | 2336 | -1 | -1
O=C(NC1(C(F)(F)F)NC(=O)N(Cc2cccnc2)C1=O)c1ccc(F)cc1 (centres undefined) | -1 | -3 | 23016* | -2 | -3
COc1ccc(Nc2ccccc2)c(C)c1 | 2 | -2 | 22653* | -2 | 1
CCCCNC(=S)NNC(=O)c1csc(C)c1 | 0 | -2 | 22322* | -3 | 6
COc1ccc(C2CC(C(F)(F)F)n3nc(C(=O)NCCN4CCOCC4)cc3N2)cc1 (centres undefined) | -1 | -4 | 17087* | -2 | -2
CC(C)c1ccc(NC(=O)c2cccnc2)cc1 | 0 | -1 | 9193 | 1 | 2
CC1CCC(N2CCN(c3ccc([N+](=O)[O-])cc3)CC2)CC1 (centres undefined) | -2 | -8 | 3644 | -2 | 2
Nn1c(SC/C=C/c2ccccc2)nnc1-c1cccnc1 | 3 | 4 | 21822* | -3 | 1
CCc1ccc(NC(=O)C2(C)Cc3ccccc3C(=O)O2)cc1 (centres undefined) | 0 | -3 | 4559 | 5 | 3
COCCNC(=O)c1ccccc1NC(=O)COc1ccccc1 | 2 | 4 | 20130* | 2 | 4
Cc1ccc(S(=O)(=O)N2CCC(C(=O)OC(C)C(=O)NC3CCCCC3C)CC2)cc1C (centres undefined) | 0 | -2 | 3645 | -9 | /
O=C(CCn1c(SCC(=O)NCc2ccco2)nc2ccccc2c1=O)NCCc1ccccc1 | ? | 2 | 22374* | -3 | 0
Cc1cnn(C(=O)c2oc3ccccc3c2C)c1 | 3 | 7 | 22067* | 2 | -6
CC(=O)N1C(=O)C(=C2C=C(C)OC(C)=C2)c2ccccc21 | 0 | 4 | 23162* | -1 | -5
O=C(CSc1nc2scc(-c3ccco3)c2c(=O)n1-c1ccccc1)N1CCOCC1 | -2 | -3 | 21589* | -1 | 6
